Assay results from PubChem BioAssay (Tox21).
Inconclusive results are not listed. Active and inactive are the calls of the source. Unless noted, calls follow the shape of the full dose curve.

Assays:
[1] = Nuclear factor erythroid 2-related factor 2/antioxidant responsive element (Nrf2/ARE) small molecule agonists: qHTS cell viability counter screen in human keratinocytes (AID 1919968; active = well fitted curve in the direction sought with a large enough effect in the repeat runs; an effect the other way counts as inactive or inconclusive; also: nearly all actives have a fitted effect of over 55% in size)
Method in brief: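 KeratinoSens cells (HaCaT keratinocytes stably carrying an ARE-luciferase reporter) were seeded at 1,500 cells/well and rested 5 h at 37 C/5% CO2. They were then exposed to compounds in DMSO for 23 h. Viability was read by CellTiter-Fluor fluorescence after 1 h.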

[2] = Nuclear factor erythroid 2-related factor 2/antioxidant responsive element (Nrf2/ARE) small molecule agonists: luciferase reporter gene qHTS assay in human keratinocytes (AID 1919969); also: nearly all actives have a fitted effect of over 35% in size; also: potency is read from the fitted curve at half-maximal effect
[3] = target: Gonadotropin-releasing hormone receptor (Homo sapiens) (UniProt P30968); assay: Human gonadotropin-releasing hormone receptor (GnRHR) small molecule agonists, calcium flux assay in GnRHR-HEK293 cells (AID 1920063); also: nearly all actives have a fitted effect of over 35% in size; also: potency is read from the fitted curve at half-maximal effect
Method in brief: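 HEK293 cells stably expressing human GnRHR were plated 18 h at 37 °C, loaded with calcium dye 1 h at 37 °C, then given compound in agonist mode; fluorescence (Ex/Em 480/540) read kinetically for 3 min at 1 s intervals.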

[4] = G protein-coupled receptor (GPCR) small molecule agonists, calcium flux assay: HEK293 wild type cell line counter screen (AID 1920065); also: potency is read from the fitted curve at half-maximal effect
Method in brief: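 Cells were plated and cultured 18 h at 37 C/5% CO2, then loaded with calcium dye for 1 h at 37 C. Compounds in DMSO were pin-transferred in agonist mode, and fluorescence (Ex/Em 480/540) was read kinetically for 3 min at 1 s intervals.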

[5] = p53 small molecule agonists, cell-based qHTS assay with rat liver microsomes (AID 1963578)
Method in brief: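 Compound in DMSO added to p53RE-bla cells 5 h post-plating; rat microsomes/NADPH 0.5 mg/mL final; 16 h, 37 C; LiveBLAzer 2 h RT.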

[6] = p53 small molecule agonists, cell-based qHTS assay with human liver microsomes: qHTS cell viability counter screen (AID 1963579); also: nearly all actives have a fitted effect of over 45% in size; also: potency is read from the fitted curve at half-maximal effect
Method in brief: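 HLM-supplemented (0.5 mg/mL final) and NADPH-supplemented (0.5 mg/mL final) p53RE-bla cultures, 4,000 cells per well, were dosed with compounds in DMSO for 16 h at 37 C; luminescent ATP detection (CellTiter-Glo, 30 min, room temperature) quantified surviving cells.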

[7] = p53 small molecule agonists, cell-based qHTS assay with rat liver microsomes: qHTS cell viability counter screen (AID 1963580); also: nearly all actives have a fitted effect of over 45% in size
Method in brief: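 Intracellular ATP, by CellTiter-Glo luminescence, defines viability. HCT-116 p53RE-bla cells, 4,000 per well, were compound-treated in the presence of rat liver microsomes and NADPH for 16 h at 37 C.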

[8] = p53 small molecule agonists, cell-based qHTS assay: qHTS cell viability counter screen (AID 1963581); also: nearly all actives have a fitted effect of over 45% in size
Method in brief: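 p53RE-bla HCT-116 cells were exposed to compounds for 16 h at 37 C; after the beta-lactamase FRET read in the same wells, CellTiter-Glo was added and luminescence (intracellular ATP) read after 30 min at room temperature.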

[9] = target: 5-hydroxytryptamine receptor 2A (Homo sapiens) (UniProt P28223); assay: 5-hydroxytryptamine receptor 2A (HTR2A) small molecule antagonists, cell-based qHTS assay (AID 1963586); also: nearly all actives have a fitted effect of over 45% in size; also: potency is read from the fitted curve at half-maximal effect
Method in brief: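 Antagonist-mode intracellular calcium assay: DOI (4 nM) added after 5 min compound pre-incubation at room temperature to dye-loaded HTR2A-CHO cells. Fluorescence followed for 3 min, sampled every second.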

[10] = target: 5-hydroxytryptamine receptor 2A (Homo sapiens) (UniProt P28223); assay: 5-hydroxytryptamine receptor 2A (HTR2A) small molecule agonists, cell-based qHTS assay (AID 1963587); also: nearly all actives have a fitted effect of over 30% in size; also: potency is read from the fitted curve at half-maximal effect
Method in brief: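 Kinetic calcium-flux fluorescence (2 min, 1 sec intervals) after compound addition in agonist mode. HTR2A-CHO cells were cultured 18 h, then dye-loaded 1 h at 37 C.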

[11] = target: Muscarinic acetylcholine receptor M1 (Homo sapiens) (UniProt P11229); assay: Cholinergic receptor muscarinic 1 (CHRM1) small molecule antagonists, cell-based qHTS assay (AID 1963588); also: nearly all actives have a fitted effect of over 40% in size; also: potency is read from the fitted curve at half-maximal effect
Method in brief: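 CHRM1-CHO calcium-flux assay, antagonist mode. Cells were seeded 18 h, dye-loaded 1 h at 37 C and given compound for 5 min at RT, then acetylcholine was added at 50nM. FDSS fluorescence was read 3 min; 15 concentrations, three runs.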

[12] = target: Muscarinic acetylcholine receptor M1 (Homo sapiens) (UniProt P11229); assay: Cholinergic receptor muscarinic 1 (CHRM1) small molecule agonists, cell-based qHTS assay (AID 1963589); also: nearly all actives have a fitted effect of over 35% in size; also: potency is read from the fitted curve at half-maximal effect
Method in brief: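 CHO cells stably expressing human CHRM1, seeded 18 h at 37 C/5% CO2, dye-loaded 1 h at 37 C, then given compound in agonist mode; intracellular calcium fluorescence read kinetically at 1 s intervals. Fifteen concentrations, three independent runs.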

[13] = cAMP Responsive Elements (CRE) small molecule agonists, cell-based qHTS assay (AID 1963590)
Method in brief: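 CRE-bla HEK 293T cells in DMEM with 10% dialyzed FBS, NEAA, pyruvate and 25 mM HEPES were plated 18 h at 37 C/5% CO2, then exposed to compounds in DMSO for 3 h before LiveBLAzer B/G FRET substrate addition.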

[14] = cAMP Responsive Elements (CRE) small molecule antagonists, cell-based qHTS assay (AID 1963591; active = well fitted inhibition curve with a large enough effect in the signal ratio in the repeat runs, not every such curve was filed as active; the % refers to the signal ratio)
Method in brief: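 CRE-bla HEK293T cells were plated 18 h at 37 °C/5% CO2, pinned with compound in DMSO, then stimulated with NKH477 at 0.25 uM final for 3 h. LiveBLAzer B/G FRET substrate was added and plates incubated 2 h at room temperature.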

[15] = target: Beta-2 adrenergic receptor (Homo sapiens) (UniProt P07550); assay: Adrenergic beta2 receptor (ADRB2) small molecule antagonists, cell-based qHTS assay (AID 1963592); also: series mostly up to about 92 µM; nearly all actives have a fitted effect of over 50% in size
Method in brief: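 Cells (CHO, stable ADRB2 overexpression) incubated 18-20hr at 37C; compounds added from DMSO; agonist mix (1nM isoproterenol, 100uM IBMX, 25uM Ro-20-1724) added; 0.5hr RT; d2-cAMP and anti-cAMP-cryptate added; 1hr RT; 665/615 nm read.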

[16] = target: D(2) dopamine receptor (Homo sapiens) (UniProt P14416); assay: Dopamine D2 receptor (DRD2) small molecule agonists, cell-based qHTS assay (AID 1963594); also: nearly all actives have a fitted effect of over 35% in size
Method in brief: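 cAMP accumulation in DRD2-HEK293 cells measured by HTRF after 1 h detection; compounds added 10 min before NKH477 (200nM […]) forskolin-analogue stimulation, 30 min at room temperature, with Ro20-1724 present at 0.1 mM final.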

[17] = target: D(2) dopamine receptor (Homo sapiens) (UniProt P14416); assay: Dopamine D2 receptor (DRD2) small molecule antagonists, cell-based qHTS assay (AID 1963595; active = well fitted inhibition curve with a large enough effect in the signal ratio in the repeat runs, with a control signal flat; the % refers to the signal ratio)
Method in brief: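 Human DRD2 antagonist qHTS measuring cAMP by HTRF. The cells are exposed to compound for 10 min, then to NKH477 (200 nM) and quinpirole (12 nM) for 30 min at RT, with Ro20-1724 (0.1 mM) present throughout.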

[18] = target: KiSS-1 receptor (Homo sapiens) (UniProt Q969F8); assay: Human kisspeptin (KISS1R) small molecule agonists, calcium flux assay in KISS1R-HEK293 cells (AID 1920064; active = well fitted curve in the direction sought with a large enough effect in the repeat runs; an effect the other way counts as inactive or inconclusive)
Method in brief: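 HEK293 cells stably expressing human KISS1R were plated 18 h at 37 °C, loaded with calcium dye for 1 h at 37 °C, then given compound by pin tool. Fluorescence (Ex/Em 480/540) was read kinetically for 3 min.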

[19] = target: Beta-2 adrenergic receptor (Homo sapiens) (UniProt P07550); assay: Adrenergic beta2 receptor (ADRB2) small molecule agonists, cell-based qHTS assay (AID 1963593);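 also: CHO cells stably overexpressing human ADRB2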
Method in brief: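 CHO cells stably over-expressing ADRB2 were plated overnight at 37C, then dosed with compounds plus a stimulation mix containing 100uM IBMX and 25uM Ro-20-1724 for 0.5hr at room temperature. cAMP was measured by HTRF competition, 1hr.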

[20] = p53 small molecule agonists, cell-based qHTS assay (AID 1963582; active = well fitted activation curve with a large enough effect in the signal ratio in the repeat runs, not every such curve was filed as active; the % refers to the signal ratio)
Method in brief: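 p53RE-bla beta-lactamase reporter cells rested 5 h at 37 C/5% CO2, then received compounds in DMSO by pin transfer and were incubated 16 h at 37 C. LiveBLAzer B/G FRET substrate was loaded for 2 h at room temperature before fluorescence reading.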
% is scaled to controls: 0 for no effect and ±100 for the full control effect.

Sequence of 5-hydroxytryptamine receptor 2A (Homo sapiens) (P28223 whole entry, looked up): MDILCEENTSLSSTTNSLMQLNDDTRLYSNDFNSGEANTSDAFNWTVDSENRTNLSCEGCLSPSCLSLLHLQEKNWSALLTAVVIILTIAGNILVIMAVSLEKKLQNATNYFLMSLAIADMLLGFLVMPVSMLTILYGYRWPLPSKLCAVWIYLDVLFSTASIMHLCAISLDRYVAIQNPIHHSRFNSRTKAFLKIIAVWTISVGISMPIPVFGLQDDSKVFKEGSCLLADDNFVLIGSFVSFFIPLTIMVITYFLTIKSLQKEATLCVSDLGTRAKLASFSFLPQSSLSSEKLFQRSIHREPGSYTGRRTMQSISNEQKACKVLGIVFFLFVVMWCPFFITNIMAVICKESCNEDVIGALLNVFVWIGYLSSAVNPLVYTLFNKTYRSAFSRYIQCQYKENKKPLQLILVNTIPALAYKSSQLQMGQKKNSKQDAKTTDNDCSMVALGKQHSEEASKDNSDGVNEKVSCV
Sequence of Gonadotropin-releasing hormone receptor (Homo sapiens) (P30968 whole entry, looked up): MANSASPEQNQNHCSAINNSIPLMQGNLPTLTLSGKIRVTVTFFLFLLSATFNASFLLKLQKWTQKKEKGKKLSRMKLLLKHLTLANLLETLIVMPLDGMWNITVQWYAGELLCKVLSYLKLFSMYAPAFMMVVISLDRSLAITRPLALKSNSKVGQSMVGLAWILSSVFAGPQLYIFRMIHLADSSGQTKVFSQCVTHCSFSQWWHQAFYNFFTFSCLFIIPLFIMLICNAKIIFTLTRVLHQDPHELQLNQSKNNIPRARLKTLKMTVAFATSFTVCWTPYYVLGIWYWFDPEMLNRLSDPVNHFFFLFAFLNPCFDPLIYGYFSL
Sequence of Muscarinic acetylcholine receptor M1 (Homo sapiens) (P11229 whole entry, looked up): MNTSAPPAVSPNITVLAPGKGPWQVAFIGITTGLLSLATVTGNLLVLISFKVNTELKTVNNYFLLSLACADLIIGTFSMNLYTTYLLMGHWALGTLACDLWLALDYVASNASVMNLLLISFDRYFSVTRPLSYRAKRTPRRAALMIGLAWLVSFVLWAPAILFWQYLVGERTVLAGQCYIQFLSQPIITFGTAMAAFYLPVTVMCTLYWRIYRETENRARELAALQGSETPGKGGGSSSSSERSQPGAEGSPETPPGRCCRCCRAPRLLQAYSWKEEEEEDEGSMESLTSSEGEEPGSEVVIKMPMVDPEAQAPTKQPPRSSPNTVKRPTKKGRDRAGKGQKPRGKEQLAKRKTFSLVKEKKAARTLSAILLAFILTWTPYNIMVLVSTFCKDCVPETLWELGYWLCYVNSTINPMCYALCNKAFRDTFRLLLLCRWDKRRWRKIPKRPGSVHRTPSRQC
Sequence of D(2) dopamine receptor (Homo sapiens) (P14416 whole entry, looked up): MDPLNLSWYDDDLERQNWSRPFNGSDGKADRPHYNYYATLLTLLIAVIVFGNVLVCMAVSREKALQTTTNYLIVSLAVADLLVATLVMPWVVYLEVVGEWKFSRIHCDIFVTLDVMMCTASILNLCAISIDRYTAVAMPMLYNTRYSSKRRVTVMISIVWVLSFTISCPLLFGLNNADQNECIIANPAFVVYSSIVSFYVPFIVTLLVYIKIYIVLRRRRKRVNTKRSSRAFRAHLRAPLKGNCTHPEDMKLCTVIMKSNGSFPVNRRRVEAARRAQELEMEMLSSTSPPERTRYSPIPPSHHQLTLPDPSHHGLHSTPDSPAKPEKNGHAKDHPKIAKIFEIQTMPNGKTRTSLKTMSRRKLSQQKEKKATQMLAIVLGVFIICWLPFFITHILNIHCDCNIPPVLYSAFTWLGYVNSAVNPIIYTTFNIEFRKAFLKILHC
Sequence of Beta-2 adrenergic receptor (Homo sapiens) (P07550 whole entry, looked up): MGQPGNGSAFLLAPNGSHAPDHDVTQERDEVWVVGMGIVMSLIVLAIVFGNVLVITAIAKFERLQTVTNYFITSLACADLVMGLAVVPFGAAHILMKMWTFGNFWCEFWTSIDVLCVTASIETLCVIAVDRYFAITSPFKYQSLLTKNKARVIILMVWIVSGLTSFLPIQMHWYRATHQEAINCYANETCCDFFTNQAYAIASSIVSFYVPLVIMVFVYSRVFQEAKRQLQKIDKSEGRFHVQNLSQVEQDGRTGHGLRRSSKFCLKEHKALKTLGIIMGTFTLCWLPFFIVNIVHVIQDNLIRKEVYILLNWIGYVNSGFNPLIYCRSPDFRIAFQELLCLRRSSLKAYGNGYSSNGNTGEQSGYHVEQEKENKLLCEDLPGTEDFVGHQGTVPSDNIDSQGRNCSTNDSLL
Sequence of KiSS-1 receptor (Homo sapiens) (Q969F8 whole entry, looked up): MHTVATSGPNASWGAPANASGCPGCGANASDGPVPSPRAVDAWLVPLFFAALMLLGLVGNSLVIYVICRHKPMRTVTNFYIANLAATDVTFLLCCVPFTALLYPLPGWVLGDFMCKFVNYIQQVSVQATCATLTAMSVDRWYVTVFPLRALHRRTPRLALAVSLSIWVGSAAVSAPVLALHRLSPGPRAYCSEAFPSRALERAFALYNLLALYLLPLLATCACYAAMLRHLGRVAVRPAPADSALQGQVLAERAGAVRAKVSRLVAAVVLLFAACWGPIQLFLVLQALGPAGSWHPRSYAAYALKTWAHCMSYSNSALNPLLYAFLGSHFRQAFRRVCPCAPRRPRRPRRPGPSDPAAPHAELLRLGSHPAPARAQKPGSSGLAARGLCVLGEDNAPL

CCCCCCCCCCC[C@@H](C[C@@H]1OC(=O)[C@H]1CCCCCC)OC(=O)[C@H](CC(C)C)NC=O
inactive: Potency [1] | Potency [2] | Potency [3] | Potency [4] | Potency [5] | Potency [6] | Potency [7] | Potency [8] | Potency [9] | Potency [10] | Potency [11] | Potency [12] | Potency [13] | Potency [14] | Potency [15] | Potency [16]

CN(C)c1ccc(C2(c3ccc(N(C)C)cc3)OC(=O)c3cc(N(C)C)ccc32)cc1
inactive: Potency [1] | Potency [2] | Potency [3] | Potency [4] | Potency [5] | Potency [7] | Potency [8] | Potency [9] | Potency [12] | Potency [13] | Potency [14] | Potency [16] | Potency [17]
active: Potency [6] 18.2 µM

CCN1CCC[C@H]1CNC(=O)c1c(OC)ccc(Br)c1OC
inactive: Potency [1] | Potency [2] | Potency [3] | Potency [18] | Potency [6] | Potency [8] | Potency [9] | Potency [11] | Potency [13] | Potency [14] | Potency [15] | Potency [19]

CC(C)(C)c1cc(O)c(C(C)(C)C)cc1O
inactive: Potency [1] | Potency [5] | Potency [6] | Potency [7] | Potency [8] | Potency [13] | Potency [14] | Potency [15] | Potency [19] | Potency [16] | Potency [17]
active: Potency [2] 15.4 µM | Potency [3] 5.49 µM | Potency [4] 34.7 µM | Potency [9] 14.9 µM | Potency [10] 1.1 µM | Potency [11] 18.8 µM | Potency [12] 11 µM

O=S(=O)(O)c1cc(S(=O)(=O)O)c2ccc3c(S(=O)(=O)O)cc(S(=O)(=O)O)c4ccc1c2c43
inactive: activity change, negative = cytotoxicity [1] 0.791% [at 19 µM] | activity, positive = activation [2] -1.98% [at 19 µM] | activity change [3] 0.0619% [at 11.8 µM, hits give high values] | activation [4] 0.205% [at 11.8 µM] | activation [5] -1.38% [at 13.6 µM] | activity change, negative = cytotoxicity [7] 1.49% [at 13.5 µM] | activity change, negative = cytotoxicity [8] -29.1% [at 13.5 µM] | activation [20] 4.26% [at 13.5 µM] | activity, negative = inhibition [9] -5.22% [at 12.7 µM] | activation [10] -0.138% [at 15.9 µM] | activity, negative = inhibition [11] -5.56% [at 12.6 µM] | activation [12] -0.115% [at 15.8 µM] | activation [13] 0.24% [at 19 µM] | activity change, negative = inhibition [14] -8.72% [at 18.9 µM] | activation [19] -12.6% [at 19 µM] | activation [16] 0.241% [at 19 µM] | activity change, negative = inhibition [17] -2.86% [at 18.9 µM]
